Results from PubChem BioAssay.
For some assays here: Entries with a potency or affinity are not part of this list. Activity calls are given as the source filed them. No rule for the calls is given here.

Biological target: Plasmodium falciparum protein kinase 6 (PK6, PF3D7_1337100) (UniProt Q8IDW1)
Assay: PfPK6 kinase inhibitors, biochemical, TCAMS library (AID 1159586)
Details: recombinant PfPK6, Kinase-Glo ATP depletion luminescence

Plasmodium falciparum protein kinase 6 (PK6, PF3D7_1337100), sequence (Q8IDW1 1-305): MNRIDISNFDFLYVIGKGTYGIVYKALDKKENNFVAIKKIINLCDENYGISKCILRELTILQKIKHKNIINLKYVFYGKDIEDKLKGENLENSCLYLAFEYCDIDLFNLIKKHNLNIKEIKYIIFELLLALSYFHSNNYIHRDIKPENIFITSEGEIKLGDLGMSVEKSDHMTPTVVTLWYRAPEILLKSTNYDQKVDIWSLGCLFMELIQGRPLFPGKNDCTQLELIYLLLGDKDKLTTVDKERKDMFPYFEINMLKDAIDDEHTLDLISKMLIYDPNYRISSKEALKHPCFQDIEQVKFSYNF

SMILES	outcome
c1ccc(C(OCCC2CCN(Cc3cccc4cccnc34)CC2)c2ccccc2)cc1	inactive
Cc1ccc(C)c(C=CC(=O)NC2CCC(CN3CCC(c4c[nH]c5ccccc45)CC3)CC2)c1 (stereo not given)	inactive
Cc1cc(N)nc2ccc(CNCCc3ccccc3Br)cc12	inactive
Fc1ccc(N(c2nc(-c3cc(F)cc(C(F)(F)F)c3)cs2)C2CCNCC2)cc1	inactive
CC(Cc1ccc(SC(C)C)cc1)NCC(O)c1cccc(Cl)c1 (stereo not given)	inactive
CC[C@H]1CN2CC[C@@H]1C[C@H]2[C@H](O)c1cc(-c2ccc(F)cc2)nc2ccc(O)cc12	inactive
CC(=O)Nc1ccc2[nH]cc(C3CCN(CC4CCN(C(=O)/C=C/c5ccc(Cl)c(Cl)c5)CC4)CC3)c2c1	inactive
COc1ccc(O)c(CN2CCN(c3cc(C)ccc3C)CC2)c1	inactive
CCN1CC=C(c2c[nH]c3ccccc23)CC1	inactive
CC[C@H]1CN2CC[C@H]1C[C@H]2[C@H](O)c1cc(/C=C/c2ccc(F)cc2)nc2ccc(OC)cc12	inactive
O=C(NCc1ccc(S(=O)(=O)N2CCC(CN3CCC(c4c[nH]c5ccccc45)CC3)CC2)s1)c1ccccc1	inactive
COC(=O)c1ccc(CC(C)NCC(O)c2cccc(Cl)c2Cl)cc1 (stereo not given)	inactive
COCCNCc1cccc(-c2ccc(CN(C(=O)Nc3ccccc3)C3CCN(Cc4ccccc4)CC3)cc2)c1	inactive
C=Cc1cc(OC)c2c(c1)c(=O)oc1c2cc(OC)c2c(O)ccc([C@H]3O[C@H]([C@@H](C)O)[C@H](O)[C@H]3O)c21	inactive
c1ccc(C(OCCC2CCN(Cc3cccnc3)CC2)c2ccccc2)cc1	inactive
N#Cc1ccc(N(CC(=O)NCCc2ccccc2)CC2CC2)c2ccccc12	inactive
Cc1ccc(C)c(N2CCN(Cc3ccccc3O)CC2)c1	inactive
CC[C@H]1CN2CC[C@H]1C[C@H]2[C@H](O)c1cc(N2CCCC(CO)C2)nc2ccc(OC)cc12 (stereo not given in full)	inactive
COc1cccc(CN2CCC(CCOC(c3ccccc3)c3ccc(Cl)cc3)CC2)c1O (stereo not given)	inactive
CN1CC=C(c2c[nH]c3ccc(-c4ccccc4)cc23)CC1	inactive

SMILES	outcome
Cc1csc(NC2=NCCN2)n1	inactive
CSc1ccc(C[C@@H](C)NC[C@H](O)c2cccc(Cl)c2)cc1	inactive
O=C(c1cc(C(F)(F)F)cc(C(F)(F)F)c1)N1CC[C@H](CCN2CCC3(CC2)C(=O)NCN3c2ccccc2)C[C@H]1Cc1ccc(Cl)c(Cl)c1	inactive
CC[C@H]1CN2CC[C@H]1C[C@H]2[C@H](O)c1cc(-c2ccc(SC)cc2)nc2ccc(OC)cc12	inactive
CC(C)CNCc1cccc(-c2cccc(CN(C(=O)Nc3ccccc3)C3CCN(Cc4ccccc4)CC3)c2)c1	inactive
Cc1ccc(CC(C)NCC(O)c2cccc(C(F)(F)F)c2)cc1F (stereo not given)	inactive
O=C(Nc1ccc(Oc2ccccc2)cc1)NC1CCC(CN2CCC(c3c[nH]c4ccccc34)CC2)CC1 (stereo not given)	inactive
O=C(/C=C/c1ccc(Cl)c(Cl)c1)N(Cc1ccccc1)C1CCC(CN2CCC(c3c[nH]c4ccccc34)CC2)CC1 (stereo not given)	inactive
CNCCCCCCOc1ccc(CC(C)NCC(O)c2cccc(C(F)(F)F)c2)cc1 (stereo not given)	inactive
CC[C@H]1CN2CC[C@@H]1C[C@@H]2[C@@H](O)c1cc(-c2ccc(F)cc2)nc2ccc(OC)cc12	inactive
COCCNCc1ccc(-c2ccc(CN(C(=O)NC3CCCCC3)C3CCN(Cc4ccccc4)CC3)cc2)cc1	inactive
CCCCn1c(C)c(C(=O)OCC)c2cc(OC(C)=O)c(Br)cc21	inactive
Cn1cc(CN2CCC(CCOC(c3ccccc3)c3ccccc3)CC2)cn1	inactive
O=C(Cc1cc(=O)oc2cc(O)ccc12)NC1CCC(CN2CCC(c3c[nH]c4ccccc34)CC2)CC1 (stereo not given)	inactive
CC(C)c1ccc(C=CC(=O)NC2CCC(CN3CCC(c4c[nH]c5ccccc45)CC3)CC2)cc1 (stereo not given)	inactive
COc1ccc(CC(C)NCC(O)c2cccc(Br)c2)cc1 (stereo not given)	inactive
C=C[C@H]1CN2CC[C@@H]1C[C@H]2[C@H](O)c1cc(-c2ccc(F)cc2)nc2ccc(OC)cc12	inactive
CN1CC=C(C=Cc2c[nH]c3ccccc23)CC1	inactive
CNCC(O)c1cc(Cl)c(Cl)cc1C (stereo not given)	inactive
[O-]c1n[n+](C2CCCCC2)no1	inactive

Biological target: Protein kinase 7 (PK7), Plasmodium falciparum 3D7 (PF3D7_0213400) (UniProt Q7YTF7)
Assay: inhibition of Plasmodium PK7 catalytic activity – biochemical, TCAMS antimalarial set, Kinase-Glo luminescence (AID 1159587)
Details: recombinant PfPK7, Kinase-Glo ATP depletion luminescence

Protein kinase 7 (PK7), Plasmodium falciparum 3D7 (PF3D7_0213400), sequence (Q7YTF7 1-343): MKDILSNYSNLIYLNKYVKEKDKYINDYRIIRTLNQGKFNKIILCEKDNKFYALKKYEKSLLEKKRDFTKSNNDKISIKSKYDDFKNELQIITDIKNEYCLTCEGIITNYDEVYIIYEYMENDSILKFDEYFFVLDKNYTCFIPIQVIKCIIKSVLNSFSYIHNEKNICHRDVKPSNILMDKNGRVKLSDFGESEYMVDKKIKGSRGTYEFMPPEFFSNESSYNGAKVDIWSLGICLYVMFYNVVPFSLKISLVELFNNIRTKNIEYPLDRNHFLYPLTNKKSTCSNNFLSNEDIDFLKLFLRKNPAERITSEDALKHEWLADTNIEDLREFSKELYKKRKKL

SMILES	outcome
c1ccc(C(OCCC2CCN(Cc3cccc4cccnc34)CC2)c2ccccc2)cc1	inactive
Cc1ccc(C)c(C=CC(=O)NC2CCC(CN3CCC(c4c[nH]c5ccccc45)CC3)CC2)c1 (stereo not given)	inactive
Cc1cc(N)nc2ccc(CNCCc3ccccc3Br)cc12	inactive
Fc1ccc(N(c2nc(-c3cc(F)cc(C(F)(F)F)c3)cs2)C2CCNCC2)cc1	inactive
CC(Cc1ccc(SC(C)C)cc1)NCC(O)c1cccc(Cl)c1 (stereo not given)	inactive
CC[C@H]1CN2CC[C@@H]1C[C@H]2[C@H](O)c1cc(-c2ccc(F)cc2)nc2ccc(O)cc12	inactive
CC(=O)Nc1ccc2[nH]cc(C3CCN(CC4CCN(C(=O)/C=C/c5ccc(Cl)c(Cl)c5)CC4)CC3)c2c1	inactive
COc1ccc(O)c(CN2CCN(c3cc(C)ccc3C)CC2)c1	inactive
CCN1CC=C(c2c[nH]c3ccccc23)CC1	inactive
CC[C@H]1CN2CC[C@H]1C[C@H]2[C@H](O)c1cc(/C=C/c2ccc(F)cc2)nc2ccc(OC)cc12	inactive
O=C(NCc1ccc(S(=O)(=O)N2CCC(CN3CCC(c4c[nH]c5ccccc45)CC3)CC2)s1)c1ccccc1	inactive
COC(=O)c1ccc(CC(C)NCC(O)c2cccc(Cl)c2Cl)cc1 (stereo not given)	inactive
COCCNCc1cccc(-c2ccc(CN(C(=O)Nc3ccccc3)C3CCN(Cc4ccccc4)CC3)cc2)c1	inactive
C=Cc1cc(OC)c2c(c1)c(=O)oc1c2cc(OC)c2c(O)ccc([C@H]3O[C@H]([C@@H](C)O)[C@H](O)[C@H]3O)c21	inactive
c1ccc(C(OCCC2CCN(Cc3cccnc3)CC2)c2ccccc2)cc1	inactive
N#Cc1ccc(N(CC(=O)NCCc2ccccc2)CC2CC2)c2ccccc12	inactive
Cc1ccc(C)c(N2CCN(Cc3ccccc3O)CC2)c1	inactive
CC[C@H]1CN2CC[C@H]1C[C@H]2[C@H](O)c1cc(N2CCCC(CO)C2)nc2ccc(OC)cc12 (stereo not given in full)	inactive
COc1cccc(CN2CCC(CCOC(c3ccccc3)c3ccc(Cl)cc3)CC2)c1O (stereo not given)	inactive
CN1CC=C(c2c[nH]c3ccc(-c4ccccc4)cc23)CC1	inactive

SMILES	outcome
Cc1csc(NC2=NCCN2)n1	inactive
CSc1ccc(C[C@@H](C)NC[C@H](O)c2cccc(Cl)c2)cc1	inactive
O=C(c1cc(C(F)(F)F)cc(C(F)(F)F)c1)N1CC[C@H](CCN2CCC3(CC2)C(=O)NCN3c2ccccc2)C[C@H]1Cc1ccc(Cl)c(Cl)c1	inactive
CC[C@H]1CN2CC[C@H]1C[C@H]2[C@H](O)c1cc(-c2ccc(SC)cc2)nc2ccc(OC)cc12	inactive
CC(C)CNCc1cccc(-c2cccc(CN(C(=O)Nc3ccccc3)C3CCN(Cc4ccccc4)CC3)c2)c1	inactive
Cc1ccc(CC(C)NCC(O)c2cccc(C(F)(F)F)c2)cc1F (stereo not given)	inactive
O=C(Nc1ccc(Oc2ccccc2)cc1)NC1CCC(CN2CCC(c3c[nH]c4ccccc34)CC2)CC1 (stereo not given)	inactive
O=C(/C=C/c1ccc(Cl)c(Cl)c1)N(Cc1ccccc1)C1CCC(CN2CCC(c3c[nH]c4ccccc34)CC2)CC1 (stereo not given)	inactive
CNCCCCCCOc1ccc(CC(C)NCC(O)c2cccc(C(F)(F)F)c2)cc1 (stereo not given)	inactive
CC[C@H]1CN2CC[C@@H]1C[C@@H]2[C@@H](O)c1cc(-c2ccc(F)cc2)nc2ccc(OC)cc12	inactive
COCCNCc1ccc(-c2ccc(CN(C(=O)NC3CCCCC3)C3CCN(Cc4ccccc4)CC3)cc2)cc1	inactive
CCCCn1c(C)c(C(=O)OCC)c2cc(OC(C)=O)c(Br)cc21	inactive
Cn1cc(CN2CCC(CCOC(c3ccccc3)c3ccccc3)CC2)cn1	inactive
O=C(Cc1cc(=O)oc2cc(O)ccc12)NC1CCC(CN2CCC(c3c[nH]c4ccccc34)CC2)CC1 (stereo not given)	inactive
CC(C)c1ccc(C=CC(=O)NC2CCC(CN3CCC(c4c[nH]c5ccccc45)CC3)CC2)cc1 (stereo not given)	inactive
COc1ccc(CC(C)NCC(O)c2cccc(Br)c2)cc1 (stereo not given)	inactive
C=C[C@H]1CN2CC[C@@H]1C[C@H]2[C@H](O)c1cc(-c2ccc(F)cc2)nc2ccc(OC)cc12	inactive
CN1CC=C(C=Cc2c[nH]c3ccccc23)CC1	inactive
CNCC(O)c1cc(Cl)c(Cl)cc1C (stereo not given)	inactive
[O-]c1n[n+](C2CCCCC2)no1	inactive
